Hits are enriched below; roughly 0.84% of the tested compounds scored in any of these assays.
NCOA3 inh: SRC3 coactivator transcriptional activity inhibitors, primary screen, cell-based, luminescence; Nuclear receptor coactivator 3 (Homo sapiens), Q9Y6Q9; AID 588352, 2011; actives 0.17% (n = 360,000); HEK293 GAL4-SRC3 luciferase reporter; inhibition, % at 3.6 µM;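 active means inhibition above a per-campaign cutoff, the mean of all compounds plus 3 SD, cut at about 60% in these data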;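 further: 0% = DMSO-treated cells and 100% = gossypol-treated cells at 36 µM; higher means less SRC3-driven luciferase light from the GAL4 reporter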
LRH-1 inv ag: LRH-1 (NR5A2) inverse agonists, primary screen, cell-based, luminescence, HEK293T, StAR-luciferase reporter; inhibition, % at 3.6 µM; LRH-1 transfected, 24 h; actives 0.13% (n = 360,000); AID 602396, 2012;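 active means inhibition above the mean inhibition of all tested compounds plus 3 SD, cut at about 73% in these data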;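 further: 0% = DMSO wells and 100% = reporter-only cells lacking LRH-1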
Target sequence (O00482 whole entry, looked up): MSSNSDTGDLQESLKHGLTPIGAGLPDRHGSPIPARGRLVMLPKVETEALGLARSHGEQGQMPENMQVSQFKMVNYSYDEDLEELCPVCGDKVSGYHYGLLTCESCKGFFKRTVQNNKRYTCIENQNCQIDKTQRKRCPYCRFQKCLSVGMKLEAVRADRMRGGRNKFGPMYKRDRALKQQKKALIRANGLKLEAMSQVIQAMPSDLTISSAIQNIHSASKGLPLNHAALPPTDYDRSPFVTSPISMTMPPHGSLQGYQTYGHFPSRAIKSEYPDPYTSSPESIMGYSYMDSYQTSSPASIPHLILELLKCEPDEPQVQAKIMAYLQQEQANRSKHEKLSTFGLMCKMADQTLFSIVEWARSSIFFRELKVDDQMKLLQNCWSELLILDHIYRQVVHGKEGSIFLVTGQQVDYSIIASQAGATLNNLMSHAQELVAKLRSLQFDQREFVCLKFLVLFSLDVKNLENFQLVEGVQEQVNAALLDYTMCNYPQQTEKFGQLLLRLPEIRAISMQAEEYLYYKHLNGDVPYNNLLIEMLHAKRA
NCOA2 inhibitor: inhibition of GAL4-SRC2 driven luciferase reporter, primary screen, SRC2 inhibitor project, cell-based, luminescence; Nuclear receptor coactivator 2 (Homo sapiens), Q15596; HEK293 GAL4-SRC2 luciferase reporter; inhibition, % at 9 µM; actives 0.17% (n = 370,000); AID 651957, 2012;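 active means inhibition above the mean inhibition of all tested compounds plus 3 SD, set per campaign, cut at about 52% in these data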;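 further: 0% = DMSO treated cells and 100% = cells given Gossypol at 36 µM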
NR2F2 inh: NR2F2 transcriptional activity inhibitors, primary screen, cell-based, luciferase reporter, HEK293T, luminescence; COUP transcription factor 2 (Homo sapiens), P24468; HEK293T NGFI-A luciferase reporter; inhibition, % at 8.6 µM; actives 0.7% (n = 370,000);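 active means inhibition above a per-plate cutoff, mean inhibition of test wells between control levels plus 3 SD, cut at about 38% in these data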;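 further: cells cotransfected with COUP-TFII expression vector driving the NGFI-A reporter; 0% = median of COUP-TF2 test wells and 100% = reporter-only cells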
NCOA1 inh: SRC1 coactivator transcriptional activity inhibitors, primary screen, cell-based, luminescence; HEK293 GAL4-SRC1 luciferase reporter; inhibition, % at 3.6 µM; actives 0.12% (n = 360,000);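 active means inhibition above the campaign mean plus 3 SD, with each screening campaign given its own cutoff, cut at about 60% in these data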;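 further: 0% = DMSO treated cells and 100% = gossypol at 36 µM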
* marks the source's active call; other numbers are inactive results.

What do the screens show for `COC(=O)[C@]12C[C@H](CC(=O)NCCc3ccccc3OC)C(=O)N(CCC3=CCCCC3)C1=C[C@H](C(C)(C)C)O[C@@H]2C`?
NCOA2 inhibitor: -21; NR2F2 inh: 19

How did O=C(NCCO)C1(C(=O)C2CC2)CC(c2ccccn2)=NO1 (centres undefined) do in these assays?
NCOA2 inhibitor: 23; NR2F2 inh: -12

Results for Cc1ccc(/C=C2\SC(=S)N(CCCC(=O)Nc3ccc(O)cc3)C2=O)cc1 ?
NCOA3 inh: 47; LRH-1 inv ag: 9; NCOA2 inhibitor: 67*; NR2F2 inh: 31; NCOA1 inh: 23

How did COCCN(CC(=O)Nc1cccc(C)c1C)C(=O)c1cc2c(s1)CCC2 do in these assays?
NCOA3 inh: 10; LRH-1 inv ag: 16; NCOA2 inhibitor: -10; NR2F2 inh: 2; NCOA1 inh: -16

What do the screens show for `Cc1cn(C2CC(O)C(O)C(CO)O2)c(=O)[nH]c1=O` (centres undefined)?
NCOA3 inh: -17; LRH-1 inv ag: -5; NCOA2 inhibitor: -14; NR2F2 inh: 4; NCOA1 inh: 4

Results for O=C(N/N=C/c1cc(Cl)ccc1O)c1ccc(Br)cc1 ?
NCOA3 inh: 66*; LRH-1 inv ag: 8; NCOA2 inhibitor: 8; NR2F2 inh: -14; NCOA1 inh: 28

How did Cc1cc(NC(=O)Cc2cn(C)c3ccccc23)ccc1Nc1cccnc1 do in these assays?
NCOA2 inhibitor: 19; NR2F2 inh: -13

Results for COc1cc([C@@H]2C[C@H]3CN(c4ccccc4)C(=O)[C@]34CCCN24)cc(OC)c1OC ?
NCOA3 inh: 16; LRH-1 inv ag: 21; NCOA2 inhibitor: -12; NR2F2 inh: 1; NCOA1 inh: 24

What do the screens show for `O=C(O)CCSc1ncnc2sc(-c3ccccc3)cc12`?
NCOA3 inh: 30; LRH-1 inv ag: 15; NCOA2 inhibitor: 81*; NR2F2 inh: 23; NCOA1 inh: 10

How did CCN1/C(=C/c2ccc3ccccc3[n+]2CC)C=Cc2ccccc21 do in these assays?
NCOA3 inh: 87*; LRH-1 inv ag: 98*; NCOA2 inhibitor: 12; NR2F2 inh: 75*; NCOA1 inh: 68*

How did CCOCCn1cnc2sc(C(=O)NCCCN3CCOCC3)c(C)c2c1=O do in these assays?
NCOA3 inh: 6; LRH-1 inv ag: 0; NCOA2 inhibitor: 1; NR2F2 inh: 9; NCOA1 inh: -19

Results for NC(=S)NN=Cc1nccc2ccccc12 ?
NCOA3 inh: 79*; LRH-1 inv ag: 78*; NCOA2 inhibitor: 4; NR2F2 inh: -41; NCOA1 inh: 79*

How did O=C1/C(=C\c2ccccc2)CCC/C1=C/c1ccccc1 do in these assays?
NCOA3 inh: 1; LRH-1 inv ag: 1; NCOA2 inhibitor: -31; NR2F2 inh: 2; NCOA1 inh: 4

What do the screens show for `COc1ccc2c(c1)[C@@]1(OCCC=C[C@H]1C)C(=O)N2CC1CC1`?
NCOA2 inhibitor: 2; NR2F2 inh: 14

What do the screens show for `Cc1cc(Nc2cccc(F)c2)cc(=O)n1-c1cccc(F)c1`?
NCOA2 inhibitor: -16; NR2F2 inh: -11

Results for NC(=O)c1ncn([C@@H]2O[C@H](C(=O)N[C@H](Cc3c[nH]c4ccccc34)C(=O)N3CCN(C(=O)N4CCCCC4)CC3)[C@@H](O)[C@H]2O)n1 ?
NCOA2 inhibitor: 3; NR2F2 inh: -10

How did CC(C)(C)C(=O)/C(=C/c1ccncc1)n1cncn1 do in these assays?
NCOA3 inh: 63*; LRH-1 inv ag: 52; NCOA2 inhibitor: 72*; NR2F2 inh: 26; NCOA1 inh: 54

Results for O=C(C1=NN[C@@H]2C(=O)N(c3cccc(C(F)(F)F)c3)C(=O)[C@H]12)c1ccc2ccccc2n1 ?
NCOA3 inh: 4; LRH-1 inv ag: 2; NCOA2 inhibitor: 59*; NR2F2 inh: 25; NCOA1 inh: -4

What do the screens show for `COc1cc2ccccc2ccc1=NO`?
NCOA3 inh: 49; LRH-1 inv ag: 36; NCOA2 inhibitor: 54*; NR2F2 inh: 15; NCOA1 inh: 48

How did CO[C@@H]1[C@H](O)CC[C@]2(O)CN(c3ccccc3)[C@](C)([C@H](O)CC=C(C)C)[C@@H]12 do in these assays?
NCOA2 inhibitor: -28; NR2F2 inh: 1

How did Cc1nnc(-c2ccccc2)c(=O)n1/N=C/c1c(O)ccc2ccccc12 do in these assays?
NCOA3 inh: 74*; LRH-1 inv ag: 20; NCOA2 inhibitor: 46; NR2F2 inh: 2; NCOA1 inh: 55

What do the screens show for `CC(=NNC(=O)c1ccncc1)c1ccccc1O`?
NCOA3 inh: -2; LRH-1 inv ag: 0; NCOA2 inhibitor: 2; NR2F2 inh: 1; NCOA1 inh: 11

Results for O=C(c1ccc(F)cc1)C1CCN(Cc2ccc(F)cc2)CC1 ?
NCOA3 inh: -8; LRH-1 inv ag: 25; NCOA2 inhibitor: -7; NR2F2 inh: 27; NCOA1 inh: -5

How did COC(=O)[C@H](C(C)C)N1Cc2nnn(Cc3ccccc3)c2-c2ccccc2S1(=O)=O do in these assays?
NCOA2 inhibitor: 17; NR2F2 inh: 19

What do the screens show for `O=C(NCCOc1ccccc1)c1ccccc1Cl`?
NCOA3 inh: -86; LRH-1 inv ag: -94; NCOA2 inhibitor: -49; NR2F2 inh: -32; NCOA1 inh: -80

Results for CC1=CC(C)(C)Nc2ccc(OC(=O)C(C)N3C(=O)c4ccccc4C3=O)cc21 (centres undefined) ?
NCOA3 inh: 6; LRH-1 inv ag: 12; NCOA2 inhibitor: 63*; NR2F2 inh: 18; NCOA1 inh: -8

Results for CN(c1ccccc1)S(=O)(=O)c1ccc(NC(=O)c2nc(S(C)(=O)=O)ncc2Cl)cc1 ?
NCOA3 inh: -20; LRH-1 inv ag: -2; NCOA2 inhibitor: 56*; NR2F2 inh: -1; NCOA1 inh: -26

Results for C/C(CC(=O)NC1C2CC3CC(C2)CC1C3)=N\NC(=O)Cc1cccs1 (centres undefined) ?
NCOA3 inh: -9; LRH-1 inv ag: -10; NCOA2 inhibitor: 98*; NR2F2 inh: -11; NCOA1 inh: -24

Results for CCn1nc([N+](=O)[O-])c(C(C#N)c2nc3cc(C(F)(F)F)ccc3s2)c(Cl)c1=O (centres undefined) ?
NCOA3 inh: 62*; LRH-1 inv ag: 14; NCOA2 inhibitor: -11; NR2F2 inh: 17; NCOA1 inh: -45

What do the screens show for `CC(C)(C)OC(=O)NCc1ccc(CNC(=O)c2nc[nH]c2C(=O)NCc2ccc(CNC(=O)OC(C)(C)C)cc2)cc1`?
NCOA3 inh: 18; LRH-1 inv ag: 27; NCOA2 inhibitor: -4; NR2F2 inh: 47*; NCOA1 inh: 12

Assay outcomes from PubChem BioAssay.
